Test results: PubChem BioAssay AID1159580 (chemical genetic matrix, 2015)
Where “and” joins values, the source holds several entries; their conditions need not be identical. Equal values may be shown once. Among all 5,500 compounds or so, about 2,000 (36%) were called active. Not shown: some 18% with an inconclusive outcome. Cut-off read from the data, not from the text of the source: active = normalized growth mostly below about 0.91 (no sharp cut-off); inconclusive = no clear call, values can overlap the other calls; inactive = mostly above about 0.92. The list shows a part of the results.

Experiment: chemical genetic growth profiling, strain panel (AID 1159580);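 note: tested at 20 µM; growth read once vehicle control cultures reached saturation at 30 °C; 1 = growth at the plate median or of vehicle wells; lower values mean less growth of the strain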
Details: S. cerevisiae deletion strains, growth OD

Measured: normalized growth

C[C@]12CCC3c4ccc(O)cc4CCC3C1CC[C@@H]2OC(=O)CCC1CCCC1 (some centres undefined)
inactive: locus YAL021C, strain ccr4, stronger effect = lower value 1.03 | locus YAL026C, strain drs2, stronger effect = lower value 0.997 | locus YAL030W, strain snc1, stronger effect = lower value 1.01 | locus YBL061C, strain skt5, stronger effect = lower value 1 | locus YBR009C, strain hhf1, stronger effect = lower value 1 | locus YBR021W, strain FUR4, stronger effect = lower value 1.02 | locus YBR023C, strain chs3, stronger effect = lower value 1.03 | locus YBR171W, strain sec66, stronger effect = lower value 1.02 | locus YBR229C, strain ROT2, stronger effect = lower value 0.961 | locus YBR231C, strain swc5, stronger effect = lower value 0.98 | locus YBR279W, strain paf1, stronger effect = lower value 1 | locus YCL011C, strain gbp2, stronger effect = lower value 1.02 | locus YCL016C, strain dcc1, stronger effect = lower value 1.03 | locus YCL029C, strain bik1, stronger effect = lower value 1 | locus YCL061C, strain MRC1, stronger effect = lower value 1.01 | locus YCL069W, strain vba3, stronger effect = lower value 1.01 | locus YCR088W, strain abp1, stronger effect = lower value 1.01 | locus YDL005C, strain med2, stronger effect = lower value 1.01 | locus YDL035C, strain GPR1, stronger effect = lower value 0.959 | locus YDL040C, strain nat1, stronger effect = lower value 0.997 | locus YDL074C, strain BRE1, stronger effect = lower value 0.97 | locus YDL101C, strain DUN1, stronger effect = lower value 0.985 | locus YDL185W, strain tfp1, stronger effect = lower value 0.975 | locus YDL192W, strain arf1, stronger effect = lower value 1 | locus YDR001C, strain nth1, stronger effect = lower value 1 | locus YDR069C, strain doa4, stronger effect = lower value 0.989 | locus YDR101C, strain arx1, stronger effect = lower value 0.959 | locus YDR137W, strain rgp1, stronger effect = lower value 1.03 | locus YDR150W, strain NUM1, stronger effect = lower value 0.985 | locus YDR159W, strain sac3, stronger effect = lower value 0.982 | locus YDR162C, strain NBP2, stronger effect = lower value 0.944 | locus YDR195W, strain ref2 1 | locus YDR297W, strain sur2, stronger effect = lower value 1.01 | locus YDR318W, strain mcm21, stronger effect = lower value 1 | locus YDR334W, strain swr1, stronger effect = lower value 1.01 | locus YDR335W, strain msn5, stronger effect = lower value 1.02 | locus YDR388W, stronger effect = lower value 0.991 | locus YDR392W, strain spt3, stronger effect = lower value 0.944 | locus YDR502C, strain sam2, stronger effect = lower value 0.994 | locus YEL003W, strain gim4, stronger effect = lower value 0.988 | locus YEL037C, strain rad23, stronger effect = lower value 0.992 | locus YEL061C, strain CIN8 (second series), stronger effect = lower value 1.01 | locus YEL061C, strain CIN8, stronger effect = lower value 0.989 | locus YER015W, strain faa2, stronger effect = lower value 1 | locus YER016W, strain bim1, stronger effect = lower value 1.01 | locus YER110C, stronger effect = lower value 1.01 | locus YER111C, strain swi4, stronger effect = lower value 1.01 | locus YER155C, strain BEM2 (second series), stronger effect = lower value 1.01 | locus YER155C, strain BEM2, stronger effect = lower value 1 | locus YER167W, strain BCK2, stronger effect = lower value 1.01 | locus YFR010W, strain ubp6, stronger effect = lower value 1.01 | locus YGL078C, strain dbp3, stronger effect = lower value 0.998 | locus YGL086W, strain mad1, stronger effect = lower value 0.994 | locus YGL167C, strain pmr1, stronger effect = lower value 1.01 | locus YGL173C, strain kem1, stronger effect = lower value 1.02 | locus YGL227W, strain vid30, stronger effect = lower value 1.03 | locus YGL240W, strain doc1, stronger effect = lower value 1.05 | locus YGL248W, strain PDE1, stronger effect = lower value 0.99 | locus YGL253W, strain hxk2, stronger effect = lower value 1.01 | locus YGR135W, strain pre9, stronger effect = lower value 1.07 | locus YGR229C, strain SMI1, stronger effect = lower value 0.982 | locus YGR252W, strain gcn5, stronger effect = lower value 1.16 | locus YHR013C, strain ard1, stronger effect = lower value 1.03 | locus YHR027C, strain rpn1, stronger effect = lower value 0.995 | locus YHR030C, strain SLT2, stronger effect = lower value 0.99 and 1.03 | locus YHR079C, strain IRE1 (second series), stronger effect = lower value 0.996 | locus YHR079C, strain IRE1, stronger effect = lower value 1.04 | locus YHR094C, strain hxt1, stronger effect = lower value 0.997 | locus YHR129C, strain ARP1, stronger effect = lower value 0.992 | locus YHR142W, strain chs7, stronger effect = lower value 1.05 | locus YHR200W, strain rpn10, stronger effect = lower value 0.998 | locus YIL066C, strain RNR3, stronger effect = lower value 0.977 | locus YIL073C, strain SPO22, stronger effect = lower value 0.989 | locus YIL125W, strain kgd1, stronger effect = lower value 0.989 | locus YIR030C, strain dcg1, stronger effect = lower value 1.01 | locus YJL092W, strain hpr5, stronger effect = lower value 1.01 | locus YJL095W, strain BCK1 (second series), stronger effect = lower value 1.01 | locus YJL095W, strain BCK1, stronger effect = lower value 1.01 | locus YJL115W, strain asf1, stronger effect = lower value 1.01 | locus YJL129C, strain trk1, stronger effect = lower value 1.03 | locus YJL134W, strain LCB3, stronger effect = lower value 0.979 | locus YJL154C, strain vps35, stronger effect = lower value 1.01 | locus YJL164C, strain tpk1, stronger effect = lower value 0.996 | locus YJL166W, strain qcr8, stronger effect = lower value 1.02 | locus YJL168C, strain set2, stronger effect = lower value 0.995 | locus YJL187C, strain SWE1 (second series), stronger effect = lower value 0.976 | locus YJL187C, strain SWE1, stronger effect = lower value 1.01 | locus YJR043C, strain POL32, stronger effect = lower value 0.967 | locus YJR066W, strain TOR1, stronger effect = lower value 0.929
